This note sets out measurements from PubChem BioAssay AID1347426 (Functional Genomics Laboratory (NCATS/FGL), 2020).

The whole screen tested about 31,000 sequences, of which about 1,400 (4.5%) were called active. Shown is part of a subset that was picked to be rich in actives. A number with no mark means an inactive call.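 How the source made its calls: active means median seed-adjusted z-score above 1 or below -1; inactive means the rest.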

This assay is described as follows: Novel Modifiers of Survival Motor Neuron (SMN) Protein: Gene Identification via Genome-wide siRNA Screen.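 Further: luminescence tracks full-length SMN protein made from the SMN2 reporter.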 The note with it: HEK293T SMN2-luciferase reporter, siRNA knockdown, 72 h; actives lie on both sides. Put shortly:
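siRNA screen, 10418 genes ×3 siRNAs; 1 pmol/well, lipid reverse transfection into HEK293T SMN2-luc reporter line. 72 h, 37 °C, 5% CO2; ONE-Glo readout. Data: neg-ctrl normalized, log10, MAD; hit = MAD >1.0 or < -1.0.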
(In a reporter assay the amount or activity of a reporter protein is the signal.)
As to GGUGAGAUGUGGUCUAUAUTT against HES7, the median seed-adjusted z-score is -0.286.

For CGAAGCUAGUGGAACAGUATT against SF3A1, the median seed-adjusted z-score is -1.09 (active).

Take CAACAACAGGUAUGAGAUATT against ACCN2: the median seed-adjusted z-score is -0.597.

Take CAAGAUCCAGGACACCAAATT against MAP4K1: the median seed-adjusted z-score is 0.

On to UGAGGACAAGGAUUUGGAATT against EIF2S2, for which the median seed-adjusted z-score is 0.576.

As for GAAUGUGCUAUGAAGCUUUTT against SPRR1B, the median seed-adjusted z-score is -0.721.

Turning to CGCAUCCAAGAGUACCUUUTT against ZNF229, the median seed-adjusted z-score was -0.497.

GAAUCUACAGGAAACGAGATT against SETD8: the median seed-adjusted z-score is -1.52 (active).

On to GCUUUAUAAGUGUAGCGAATT against ZNF749, for which the median seed-adjusted z-score is 0.911.

On to CCUCAUCCCUGUUACAACATT against JAG1, for which the median seed-adjusted z-score is -0.32.

As to GCCUGACCAUCUCCAUUGUTT against USH1C, the median seed-adjusted z-score was -0.164.

As to CACCCACCUCAGAUUGAUATT against MBTPS2, the median seed-adjusted z-score was -0.324.

Take GGACUUACACUCUUAGGAATT against MAOB: the median seed-adjusted z-score is 0.

In the case of GCUUUCAGCUGAACGAACUTT against LTF, the median seed-adjusted z-score was 0.236.

GCCUCAAUCUCUACUCGAATT against PCDHGA2: the median seed-adjusted z-score is -0.8.

As to GGAUCGAUUCUGAAUAUGATT against PAPSS1, the median seed-adjusted z-score was -0.648.

For the sequence GCAACAACCUGAUUAAGGATT against MED24, the median seed-adjusted z-score is -2.3 (active).

Consider CGACAAUGUUAAGUUCAUATT against SULT6B1, for which the median seed-adjusted z-score is 0.

GAAAUGCGAGCUGAACAUATT against CMAS: the median seed-adjusted z-score was -0.491.

As to CCAACUGUGUGGCAGAACGTT against FKBP9L, the median seed-adjusted z-score is 0.666.

In the case of CCUGAAAUCAUAGAGUUAATT against KCNMA1, the median seed-adjusted z-score is 0.

In the case of CCAGGGACCAAGAGAAAGATT against RCE1, the median seed-adjusted z-score was -1.19 (active).

Consider GUCCGUUAACUAUCUGUUATT against GNAI3, for which the median seed-adjusted z-score is 0.0656.

Take AGUUAGGCACAGUCAGACATT against POLD4: the median seed-adjusted z-score was 0.225.

Turning to GAAUGCUGUUUAUCUUAAUTT against PNPLA1, the median seed-adjusted z-score was 0.00692.

With CUACCAAUAUGAUAGGUUATT against DDX17, the median seed-adjusted z-score is 0.231.

For CGGGCGAGUUUACUAUGUATT against ITCH, the median seed-adjusted z-score is 0.199.

For the sequence GCCGCUUUCGGAAUAAGAUTT against DGKZ, the median seed-adjusted z-score was 0.

For GCAAUUCCCAAGAUCCUUATT against LAMB1, the median seed-adjusted z-score was 1.07 (active).

Take CCCUGUUAGUAACGGCAAATT against OBFC2B: the median seed-adjusted z-score is -0.061.

In the case of GGAACGCAGUCAGAUUUGATT against CA5B, the median seed-adjusted z-score is 0.317.

For the sequence CCAAGGAGUCGUCUACUUUTT against B3GAT3, the median seed-adjusted z-score is -0.00603.

Turning to GCAGGUACAUGUCUUGUCUTT against SPRY2, the median seed-adjusted z-score was 0.148.

Turning to GAGCUUCACUCAAAAAUCATT against ZNF160, the median seed-adjusted z-score is -0.454.

For CCGCUGUUAUCAUUACCAUTT against KIR2DL5B, the median seed-adjusted z-score is 1.72 (active).

CGAGGAUAUUGACUGGGUATT against PRKCZ: the median seed-adjusted z-score was -0.175.

As for GCUCCCAUCAUGUACGUUUTT against GPR155, the median seed-adjusted z-score was 0.0681.

Take CAAUAUCUGCUGUUAGCAATT against SCARB2: the median seed-adjusted z-score was -0.244.

Turning to GAGCGAAGGUCAUAAUACATT against MORC4, the median seed-adjusted z-score was 0.13.

As to AGGUCAUUGCUGAGAAGUATT against FMNL1, the median seed-adjusted z-score is -0.3.

In the case of GAACGUAGAAUGAAAGUAATT against PSMC1, the median seed-adjusted z-score is -2.23 (active).

Consider CGUCAGAUCUGAACAAGAATT against CHST4, for which the median seed-adjusted z-score was 0.349.

Turning to GGGCAAUGAUAGAAAGAAUTT against STK35, the median seed-adjusted z-score was 0.519.

As for GAAUUGGACAUUUCGGAUATT against NEK10, the median seed-adjusted z-score is -0.0464.

As for CUAUGUGAUUGAUCAAGGATT against PRKAR1A, the median seed-adjusted z-score was 0.428.

For the sequence GCCUGUCCUUCUCCAUUGATT against ISX, the median seed-adjusted z-score was 1.99 (active).

Regarding GGAGAAGAAUGAGCAACUUTT against ADAM19, the median seed-adjusted z-score is 0.0996.

With GGGCGGUCAUGGUUUUGAATT against CHST13, the median seed-adjusted z-score was -0.447.

UCAGCUGUAUCGACCAGAATT against MYL7: the median seed-adjusted z-score is -1.21 (active).

For GCAGGAGUUUGUUUAAUGATT against UGT1A10, the median seed-adjusted z-score was 0.286.

GGUUCUAUAGCAGACAAUATT against LOC81691: the median seed-adjusted z-score was -0.285.

On to GCAAGAUAACAAUUGAUAUTT against ANKRD30A, for which the median seed-adjusted z-score is 0.259.

Regarding CUACUGUUCUUGACCACAATT against DHX15, the median seed-adjusted z-score was 1.36 (active).

Consider CCAACGACCUGGUUAUGAATT against FBP1, for which the median seed-adjusted z-score was -0.221.

As to GGAGGCUAAUGGUUGCUUUTT against ARPC1B, the median seed-adjusted z-score is 0.

On to CCAUGCUCGUGGUGCACAATT against B3GNT7, for which the median seed-adjusted z-score was -1.05 (active).

In the case of CGCUAUACCUACCAGCAAATT against DNAJB12, the median seed-adjusted z-score was 0.

With GAACCAUCUCAAUACUAUUTT against DACH2, the median seed-adjusted z-score was -0.00102.

As for GAAAGAUUGUACCAGUUGATT against CMPK1, the median seed-adjusted z-score was -0.363.

As for CAGCACUAUUAGACAGGAATT against ZBTB40, the median seed-adjusted z-score is 0.187.

Turning to GGCUUAUGGGUGUUCGGAUTT against POLK, the median seed-adjusted z-score is -0.102.

With GGAUUGAGCGCAUCAAGGUTT against GNG7, the median seed-adjusted z-score was -0.205.

In the case of GCUUCUGAAAUGAACCGAATT against DDHD2, the median seed-adjusted z-score was 0.447.

For GAGUUACAGCUGAUCAAAATT against VPS26A, the median seed-adjusted z-score was -1.55 (active).

CGGAUACGCUAAAAAUCAATT against B3GNTL1: the median seed-adjusted z-score was 0.

On to CCGCUAAUGUUCAAGGACATT against UNC5B, for which the median seed-adjusted z-score was -0.0207.

With CCUCAUAUGUGGGACAGAATT against USP3, the median seed-adjusted z-score was -0.176.

On to GAAUGGAGGUCAACUAUAUTT against UBE2E2, for which the median seed-adjusted z-score was -1.77 (active).

Turning to CAAGGACAAAUUUCCCGUUTT against HOXD8, the median seed-adjusted z-score was -0.883.

In the case of CAUUUAGUGUACAUUCAAATT against ZNF665, the median seed-adjusted z-score is 1.13 (active).

As for GCCUUAAAAAGCACCAAAATT against ZNF16, the median seed-adjusted z-score is 0.

Take CAACGACAGAACUAACAGATT against SENP6: the median seed-adjusted z-score is -1.03 (active).

Consider CCAAGGUACUAACAUGGGATT against AP3M1, for which the median seed-adjusted z-score was 0.

With AGAGCAACAUCAACAUUAUTT against TKTL1, the median seed-adjusted z-score was -0.495.

For GCUUCUAUUUAGUCACGAATT against AKAP9, the median seed-adjusted z-score is -1.22 (active).

Regarding GGAUUCCAAUCUUAGCUUUTT against RLN1, the median seed-adjusted z-score is 0.0637.

On to CACUCACACCAACCUGUGATT against GNG13, for which the median seed-adjusted z-score was -0.516.

As to CGGAUUCCAGGAAUGCUAATT against EIF5B, the median seed-adjusted z-score is 1.68 (active).

In the case of UGAGAGCUCUAGAUAUGAATT against ZNF768, the median seed-adjusted z-score was 0.169.

Consider AUACUGACUUCAUAGAAAATT against RGS2, for which the median seed-adjusted z-score is 0.00236.

With GCAACUUCUUAAGACUAAATT against DBR1, the median seed-adjusted z-score is 0.438.

As to GGACUAUGCAAAGAAUCUATT against RPS6KB1, the median seed-adjusted z-score was 1.4 (active).

As to GCAGCUCACUUAAGGCCUATT against VPS18, the median seed-adjusted z-score was 0.181.

As to AAUCACAACUCCUAAAAGATT against POLR2J3, the median seed-adjusted z-score is -5.42 (active).

On to GCAAACAAGUGAUAGUGAUTT against RBM11, for which the median seed-adjusted z-score was -0.0341.

For GGAGACUAGUAAGCACUAUTT against JARID1B, the median seed-adjusted z-score is 0.

With CCACAGAUGUGCAUAAACATT against NFKB2, the median seed-adjusted z-score is -0.132.

For the sequence ACACGGCAUUAAAAAGCUATT against JRK, the median seed-adjusted z-score is -0.624.

GCCCUGCGGUACAAUGUCATT against APOBEC2: the median seed-adjusted z-score is 0.232.

Consider GGCAGAUAUUUAAGCCUAUTT against HDAC2, for which the median seed-adjusted z-score is -1.27 (active).

As to AGUGACAGAGUACAAGAUATT against EIF3G, the median seed-adjusted z-score is -0.198.

With GCAUGACCUCUGUAAGGGATT against ANK1, the median seed-adjusted z-score was -0.282.

Take GCACUUUACUAGGUCUAGATT against NANOS1: the median seed-adjusted z-score is 0.369.

As to CAGUACAGGUUGAGUCAAATT against LRRFIP1, the median seed-adjusted z-score is -0.181.

As for CGGUGACCAUAGUACAACATT against FOXK2, the median seed-adjusted z-score is -0.348.

With GAACCACAAGGAGAAGUUUTT against PSMC3, the median seed-adjusted z-score was -0.701.

Take CGGUGAAGGUGCUAAAGGATT against RAD23A: the median seed-adjusted z-score was -1.13 (active).

Regarding CCUAUUUGGUGUUAACAUATT against DIRAS1, the median seed-adjusted z-score was -0.751.

For CCUUGUGCGUUACAGAAGATT against SCARA3, the median seed-adjusted z-score is -0.05.

For the sequence CCACAUAGGUCAGAAACGATT against CLDN17, the median seed-adjusted z-score was 0.

As for GAAUCUUGCCCGUCUAUAATT against RSC1A1, the median seed-adjusted z-score is 0.438.

On to GGUCAUGAUUGCUAUCCUUTT against TAAR9, for which the median seed-adjusted z-score was -1.07 (active).

Turning to CCGUAUAUCUGGUGGUUAUTT against PLOD2, the median seed-adjusted z-score is -0.281.

On to CGAAGAAUCUUCCGAAGAATT against EIF2AK1, for which the median seed-adjusted z-score was -0.546.

In the case of GAUCGCUACUUACAGGAUATT against CYP51A1, the median seed-adjusted z-score was -0.242.

As to GAGAGACUCAAGAACGUGATT against ARCN1, the median seed-adjusted z-score is -1.25 (active).

Consider GAAUUAACUUCAUGGUGAATT against PPM1K, for which the median seed-adjusted z-score was 0.154.

In the case of CCAGCCGUGUUGUAGCUAATT against S100B, the median seed-adjusted z-score was 0.862.

Regarding CAACAGCACCAGUUUGACATT against NAGLU, the median seed-adjusted z-score was -0.526.
